From PubChem BioAssay AID1159580 (chemical genetic matrix, 2015)
Out of some 5,500 compounds screened, about 2,000 (36%) were called active. Not shown: some 18% with an inconclusive outcome. Rule as the data show it: active = normalized growth mostly below about 0.91 (no sharp cut-off); inconclusive = no clear call, values can overlap the other calls; inactive = mostly above about 0.92. Some of the results follow.

Assay: chemical genetic growth profiling, strain panel (AID 1159580);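 also: tested at 20 µM; growth read once vehicle control cultures reached saturation at 30 °C; 1 = growth at the plate median or of vehicle wells; lower values mean less growth of the strain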
Conditions: S. cerevisiae deletion strains, growth OD

Measured: normalized growth

O=C1OC2(c3ccc(O)cc3Oc3cc(O)ccc32)c2ccccc21
inactive: locus YAL021C, strain ccr4, stronger effect = lower value 1.02 | locus YAL026C, strain drs2, stronger effect = lower value 0.997 | locus YAL030W, strain snc1, stronger effect = lower value 1.01 | locus YBL061C, strain skt5, stronger effect = lower value 1.01 | locus YBR009C, strain hhf1, stronger effect = lower value 0.995 | locus YBR023C, strain chs3, stronger effect = lower value 1.02 | locus YBR171W, strain sec66, stronger effect = lower value 1.04 | locus YBR231C, strain swc5, stronger effect = lower value 1 | locus YBR279W, strain paf1, stronger effect = lower value 1.01 | locus YCL011C, strain gbp2, stronger effect = lower value 1.02 | locus YCL016C, strain dcc1, stronger effect = lower value 1 | locus YCL069W, strain vba3, stronger effect = lower value 1.02 | locus YCR088W, strain abp1, stronger effect = lower value 1.03 | locus YDL005C, strain med2, stronger effect = lower value 1.02 | locus YDL040C, strain nat1, stronger effect = lower value 1.01 | locus YDR001C, strain nth1, stronger effect = lower value 1.03 | locus YDR069C, strain doa4, stronger effect = lower value 1.01 | locus YDR137W, strain rgp1, stronger effect = lower value 0.994 | locus YDR159W, strain sac3, stronger effect = lower value 0.986 | locus YDR195W, strain ref2 1.03 | locus YDR297W, strain sur2, stronger effect = lower value 1.02 | locus YDR334W, strain swr1, stronger effect = lower value 0.989 | locus YDR335W, strain msn5, stronger effect = lower value 1.01 | locus YDR392W, strain spt3, stronger effect = lower value 0.976 | locus YEL003W, strain gim4, stronger effect = lower value 1.01 | locus YEL037C, strain rad23, stronger effect = lower value 1.01 | locus YEL061C, strain CIN8 (second series), stronger effect = lower value 1.01 | locus YER015W, strain faa2, stronger effect = lower value 1.01 | locus YER016W, strain bim1, stronger effect = lower value 0.994 | locus YER111C, strain swi4, stronger effect = lower value 1.01 | locus YER155C, strain BEM2 (second series), stronger effect = lower value 1.02 | locus YFR010W, strain ubp6, stronger effect = lower value 1.02 | locus YGL167C, strain pmr1, stronger effect = lower value 1.02 | locus YGL173C, strain kem1, stronger effect = lower value 1.01 | locus YGL227W, strain vid30, stronger effect = lower value 1.02 | locus YGL240W, strain doc1, stronger effect = lower value 0.973 | locus YGL253W, strain hxk2, stronger effect = lower value 1.02 | locus YHR013C, strain ard1, stronger effect = lower value 1.04 | locus YHR027C, strain rpn1, stronger effect = lower value 1.01 | locus YHR030C, strain SLT2, stronger effect = lower value 0.978 | locus YHR079C, strain IRE1, stronger effect = lower value 0.974 | locus YHR142W, strain chs7, stronger effect = lower value 1.04 | locus YJL092W, strain hpr5, stronger effect = lower value 1.02 | locus YJL095W, strain BCK1 (second series), stronger effect = lower value 1.01 | locus YJL095W, strain BCK1, stronger effect = lower value 1.02 | locus YJL115W, strain asf1, stronger effect = lower value 1.01 | locus YJL129C, strain trk1, stronger effect = lower value 1.04 | locus YJL154C, strain vps35, stronger effect = lower value 1.02 | locus YJL164C, strain tpk1, stronger effect = lower value 1 | locus YJL166W, strain qcr8, stronger effect = lower value 1 | locus YJR066W, strain TOR1, stronger effect = lower value 0.938 | locus YKL160W, strain elf1, stronger effect = lower value 1.02 | locus YKR026C, strain gcn3, stronger effect = lower value 1.02 | locus YKR091W, strain srl3, stronger effect = lower value 1.02 | locus YLL001W, strain dnm1, stronger effect = lower value 0.997 | locus YLL026W, stronger effect = lower value 0.999 | locus YLL041C, strain sdh2, stronger effect = lower value 1.01 | locus YLR027C, strain aat2, stronger effect = lower value 1.01 | locus YLR113W, strain HOG1, stronger effect = lower value 0.98 | locus YLR221C, strain rsa3, stronger effect = lower value 0.999 | locus YLR258W, strain gsy2, stronger effect = lower value 1.01 | locus YLR262C, strain YPT6 (second series), stronger effect = lower value 1 | locus YLR320W, strain mms22, stronger effect = lower value 1 | locus YLR342W, strain FKS1, stronger effect = lower value 0.992 | locus YLR357W, strain rsc2, stronger effect = lower value 1.01 | locus YLR370C, strain arc18, stronger effect = lower value 1.01 | locus YLR384C, strain iki3, stronger effect = lower value 1.02 | locus YML120C, strain ndi1, stronger effect = lower value 1.04 | locus YMR058W, strain fet3, stronger effect = lower value 1.01 | locus YMR125W, strain sto1, stronger effect = lower value 1.02 | locus YMR129W, stronger effect = lower value 1.02 | locus YMR205C, strain PFK2, stronger effect = lower value 1.02 | locus YMR231W, strain pep5, stronger effect = lower value 1.02 | locus YNL071W, strain lat1, stronger effect = lower value 1.01 | locus YNL183C, strain NPR1, stronger effect = lower value 0.951 | locus YNL209W, strain ssb2, stronger effect = lower value 1.02 | locus YNL248C, strain rpa49, stronger effect = lower value 1 | locus YNL322C, strain KRE1 (second series), stronger effect = lower value 0.99 | locus YNR049C, strain mso1, stronger effect = lower value 1.02 | locus YOR001W, strain rrp6, stronger effect = lower value 1.01 | locus YOR070C, strain gyp1, stronger effect = lower value 1.01 | locus YOR080W, strain dia2, stronger effect = lower value 1.02 | locus YOR083W, strain WHI5, stronger effect = lower value 0.98 | locus YOR106W, strain vam3, stronger effect = lower value 1.02 | locus YOR231W, strain MKK1, stronger effect = lower value 0.971 | locus YOR265W, strain rbl2, stronger effect = lower value 1.01 | locus YOR270C, strain vph1, stronger effect = lower value 0.991 | locus YOR290C, strain snf2, stronger effect = lower value 1 | locus YPL051W, strain arl3, stronger effect = lower value 0.997 | locus YPL078C, strain atp4, stronger effect = lower value 0.992 | locus YPL106C, strain sse1, stronger effect = lower value 0.987 | locus YPL240C, strain hsp82, stronger effect = lower value 1.01 | locus YPL256C, strain CLN2, stronger effect = lower value 0.99
